Measured values from PubChem BioAssay AID1159580 (chemical genetic matrix, 2015).
The whole screen tested about 5,500 compounds, of which about 2,000 (36%) were called active. Not shown: some 18% with an inconclusive outcome. No stated cut-off is given here; in the data, active means normalized growth mostly below about 0.91 (no sharp cut-off); inconclusive means no clear call, values can overlap the other calls; inactive means mostly above about 0.92. This is one part of the list.

Experiment: chemical genetic growth profiling, strain panel (AID 1159580);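 further: tested at 20 µM; growth read once vehicle control cultures reached saturation at 30 °C; 1 = growth at the plate median or of vehicle wells; lower values mean less growth of the strain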
Settings: S. cerevisiae deletion strains, growth OD

Measured: normalized growth

Oc1ccc2c(c1)OCC1c3cc4c(cc3OC21)OCO4 (stereo not drawn)
inactive: locus YBR021W, strain FUR4, active compounds read low 0.862 | locus YBR229C, strain ROT2, active compounds read low 0.957 | locus YCL029C, strain bik1, active compounds read low 0.946 | locus YDL035C, strain GPR1, active compounds read low 0.981 | locus YDL074C, strain BRE1, active compounds read low 1.03 | locus YDL101C, strain DUN1, active compounds read low 0.987 | locus YDL134C, strain PPH21, active compounds read low 1.02 | locus YDL185W, strain tfp1, active compounds read low 0.964 | locus YDL192W, strain arf1, active compounds read low 0.944 | locus YDR101C, strain arx1, active compounds read low 0.942 | locus YDR150W, strain NUM1, active compounds read low 1 | locus YDR162C, strain NBP2, active compounds read low 0.993 | locus YDR318W, strain mcm21, active compounds read low 0.962 | locus YDR388W, active compounds read low 0.966 | locus YDR502C, strain sam2, active compounds read low 0.961 | locus YEL061C, strain CIN8, active compounds read low 0.99 | locus YER110C, active compounds read low 0.954 | locus YER155C, strain BEM2, active compounds read low 1 | locus YER167W, strain BCK2, active compounds read low 1 | locus YGL078C, strain dbp3, active compounds read low 0.992 | locus YGL086W, strain mad1, active compounds read low 0.957 | locus YGL248W, strain PDE1, active compounds read low 1 | locus YGR135W, strain pre9, active compounds read low 0.993 | locus YGR252W, strain gcn5, active compounds read low 0.902 | locus YHR079C, strain IRE1 (second series), active compounds read low 0.995 | locus YHR094C, strain hxt1, active compounds read low 0.982 | locus YHR129C, strain ARP1, active compounds read low 1.02 | locus YHR200W, strain rpn10, active compounds read low 0.972 | locus YIL066C, strain RNR3, active compounds read low 0.999 | locus YIL073C, strain SPO22, active compounds read low 1.03 | locus YIL125W, strain kgd1, active compounds read low 0.968 | locus YIR030C, strain dcg1, active compounds read low 0.971 | locus YJL095W, strain BCK1, active compounds read low 0.929 | locus YJL134W, strain LCB3, active compounds read low 0.992 | locus YJL168C, strain set2, active compounds read low 0.996 | locus YJL187C, strain SWE1 (second series), active compounds read low 0.966 | locus YJR075W, strain HOC1, active compounds read low 0.999 | locus YKL009W, strain mrt4, active compounds read low 0.987 | locus YKL068W, active compounds read low 1 | locus YKL085W, strain MDH1 (second series), active compounds read low 1.02 | locus YKL085W, strain MDH1, active compounds read low 1.02 | locus YKL190W, strain CNB1, active compounds read low 1.01 | locus YLR039C, strain RIC1, active compounds read low 0.982 | locus YLR058C, strain SHM2, active compounds read low 0.962 | locus YLR102C, strain apc9, active compounds read low 0.984 | locus YLR268W, strain sec22, active compounds read low 0.906 | locus YLR371W, strain rom2, active compounds read low 0.973 | locus YML016C, strain PPZ1, active compounds read low 0.983 | locus YML032C, strain rad52, active compounds read low 0.956 | locus YML124C, strain tub3, active compounds read low 0.995 | locus YMR078C, strain ctf18, active compounds read low 1 | locus YMR223W, strain ubp8, active compounds read low 0.983 | locus YMR307W, strain GAS1, active compounds read low 1.04 | locus YNL067W, strain RPL9B, active compounds read low 1.01 | locus YNL128W, strain TEP1, active compounds read low 1.01 | locus YNL233W, strain BNI4, active compounds read low 1.05 | locus YNL250W, strain rad50, active compounds read low 1 | locus YNL271C, strain bni1, active compounds read low 0.974 | locus YNL298W, strain CLA4, active compounds read low 0.939 | locus YNL307C, strain MCK1, active compounds read low 0.95 | locus YNR052C, strain pop2, active compounds read low 0.994 | locus YOL012C, strain htz1 1.23 | locus YOL147C, strain pex11, active compounds read low 0.967 | locus YOR061W, strain CKA2, active compounds read low 0.988 | locus YOR069W, strain VPS5, active compounds read low 1.01 | locus YOR136W, strain idh2, active compounds read low 0.982 | locus YOR144C, strain elg1, active compounds read low 0.986 | locus YOR316C, strain cot1, active compounds read low 0.985 | locus YPL055C, strain LGE1, active compounds read low 0.963 | locus YPL241C, strain CIN2, active compounds read low 1.01 | locus YPR119W, strain clb2, active compounds read low 1.02 | locus YPR141C, strain kar3, active compounds read low 1.01 | locus YPR167C, strain met16, active compounds read low 1.01 | strain wtn01, active compounds read low 0.943
active: locus YKR001C, strain vps1, active compounds read low 0.863 | locus YLR418C, strain cdc73, active compounds read low 0.781 | locus YOR184W, strain ser1, active compounds read low 0.826 | locus YPR163C, strain tif3, active compounds read low 0.906
